Source: the supplement of paper PMC10849652
Targets with a hit are over-represented here; the source holds about 7,900 in all. About 0.6% of all pairs of compound and target were hits.

Each target was assayed with CNc1nc(-c2ccc3c(N)n[nH]c3c2)cc(N2C[C@@H](C(=O)NC3CCCCC3)CC[C@H]2C)n1 (assay: log2 fold change, soluble protein after heating vs DMSO (PISA); higher = thermal stabilisation; K562 cells, 10 uM, 30 min; active = over 0.2 and 3.5 SD of the protein, either way, in both replicates (recomputed)).
How it was run: (§1)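 Soluble protein was defined as the supernatant after 21,000xg for 90 min. It came from K562 cells at 2×10^6 cells/mL given 10 μM compound for 30 min, heated in aliquots for 3 min across 48°C-58°C, pooled, and extracted in PBS with 0.5% NP-40 at 4°C, and was quantified by TMTpro 16plex LC-MS/MS with equalised channel sums. Thermal stability against control samples, from duplicates, is reported as log2 fold change.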

Chain of UniProt Q71SY5 (Q71SY5 whole entry, looked up): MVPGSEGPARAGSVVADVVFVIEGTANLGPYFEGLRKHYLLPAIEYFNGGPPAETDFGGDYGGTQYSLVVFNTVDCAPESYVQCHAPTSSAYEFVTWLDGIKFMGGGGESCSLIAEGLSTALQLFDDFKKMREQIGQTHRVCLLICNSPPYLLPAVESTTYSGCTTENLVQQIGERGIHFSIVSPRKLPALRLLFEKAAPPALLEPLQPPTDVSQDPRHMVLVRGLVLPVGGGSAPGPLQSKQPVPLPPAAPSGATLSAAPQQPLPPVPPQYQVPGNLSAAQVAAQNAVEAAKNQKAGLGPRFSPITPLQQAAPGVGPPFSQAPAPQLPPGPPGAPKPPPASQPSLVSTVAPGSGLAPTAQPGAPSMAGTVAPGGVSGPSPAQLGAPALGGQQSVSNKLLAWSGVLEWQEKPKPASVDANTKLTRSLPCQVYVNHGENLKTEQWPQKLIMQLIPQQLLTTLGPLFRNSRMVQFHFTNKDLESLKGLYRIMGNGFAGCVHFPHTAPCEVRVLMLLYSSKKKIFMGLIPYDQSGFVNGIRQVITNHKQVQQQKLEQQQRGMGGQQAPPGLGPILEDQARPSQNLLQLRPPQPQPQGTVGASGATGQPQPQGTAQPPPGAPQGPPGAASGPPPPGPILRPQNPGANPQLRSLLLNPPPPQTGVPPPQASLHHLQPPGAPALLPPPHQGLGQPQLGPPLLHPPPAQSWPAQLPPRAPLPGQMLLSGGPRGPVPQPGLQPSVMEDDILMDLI
Chain of UniProt P51884 (P51884 whole entry, looked up): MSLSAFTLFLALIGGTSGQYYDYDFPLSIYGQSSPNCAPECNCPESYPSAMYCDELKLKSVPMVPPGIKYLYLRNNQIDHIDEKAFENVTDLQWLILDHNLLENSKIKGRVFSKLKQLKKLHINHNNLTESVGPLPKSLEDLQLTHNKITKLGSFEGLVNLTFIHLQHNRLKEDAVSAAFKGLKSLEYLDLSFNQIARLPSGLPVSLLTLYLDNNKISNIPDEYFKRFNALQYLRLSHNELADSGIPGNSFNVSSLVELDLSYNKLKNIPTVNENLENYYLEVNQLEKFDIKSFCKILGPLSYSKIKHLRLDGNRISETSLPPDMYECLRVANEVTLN
Chain of UniProt Q16539 (Q16539 whole entry, looked up): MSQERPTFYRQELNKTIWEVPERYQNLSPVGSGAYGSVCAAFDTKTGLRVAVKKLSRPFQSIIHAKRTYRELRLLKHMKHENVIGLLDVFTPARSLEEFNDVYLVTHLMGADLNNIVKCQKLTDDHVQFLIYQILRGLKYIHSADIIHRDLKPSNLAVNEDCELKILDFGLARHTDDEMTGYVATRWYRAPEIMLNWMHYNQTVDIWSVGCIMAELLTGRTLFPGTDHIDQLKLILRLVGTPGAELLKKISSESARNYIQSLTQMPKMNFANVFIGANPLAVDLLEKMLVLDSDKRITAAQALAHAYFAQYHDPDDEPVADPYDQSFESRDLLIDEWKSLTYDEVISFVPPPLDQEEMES
Chain of UniProt Q9NVC6 (Q9NVC6 whole entry, looked up): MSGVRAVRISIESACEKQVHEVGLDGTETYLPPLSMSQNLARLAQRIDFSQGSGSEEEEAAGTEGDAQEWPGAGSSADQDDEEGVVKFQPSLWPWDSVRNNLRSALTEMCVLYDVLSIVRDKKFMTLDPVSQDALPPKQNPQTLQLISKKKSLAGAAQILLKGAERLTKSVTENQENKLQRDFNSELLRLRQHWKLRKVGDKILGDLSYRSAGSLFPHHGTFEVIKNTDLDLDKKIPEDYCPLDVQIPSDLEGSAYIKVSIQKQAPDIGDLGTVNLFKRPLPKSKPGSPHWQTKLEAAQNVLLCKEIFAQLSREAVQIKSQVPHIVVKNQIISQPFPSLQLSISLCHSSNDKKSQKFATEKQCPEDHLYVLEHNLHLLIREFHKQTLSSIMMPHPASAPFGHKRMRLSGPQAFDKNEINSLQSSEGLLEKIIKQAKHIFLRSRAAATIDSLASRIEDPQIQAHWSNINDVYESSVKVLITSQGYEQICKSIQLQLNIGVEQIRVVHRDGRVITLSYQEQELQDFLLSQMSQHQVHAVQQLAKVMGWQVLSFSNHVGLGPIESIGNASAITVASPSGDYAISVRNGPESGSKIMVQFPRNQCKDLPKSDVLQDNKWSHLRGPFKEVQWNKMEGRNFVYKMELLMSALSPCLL
Chain of UniProt Q6UB28 (Q6UB28 whole entry, looked up): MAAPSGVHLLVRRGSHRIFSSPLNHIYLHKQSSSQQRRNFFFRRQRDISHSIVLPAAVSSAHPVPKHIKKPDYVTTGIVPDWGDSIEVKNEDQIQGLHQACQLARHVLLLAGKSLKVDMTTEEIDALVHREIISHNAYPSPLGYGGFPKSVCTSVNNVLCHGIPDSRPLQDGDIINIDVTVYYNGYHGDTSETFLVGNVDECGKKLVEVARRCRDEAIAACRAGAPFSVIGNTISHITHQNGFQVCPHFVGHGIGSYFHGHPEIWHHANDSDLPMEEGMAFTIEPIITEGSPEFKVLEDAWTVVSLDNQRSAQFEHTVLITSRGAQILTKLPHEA
Chain of UniProt Q15528 (Q15528 whole entry, looked up): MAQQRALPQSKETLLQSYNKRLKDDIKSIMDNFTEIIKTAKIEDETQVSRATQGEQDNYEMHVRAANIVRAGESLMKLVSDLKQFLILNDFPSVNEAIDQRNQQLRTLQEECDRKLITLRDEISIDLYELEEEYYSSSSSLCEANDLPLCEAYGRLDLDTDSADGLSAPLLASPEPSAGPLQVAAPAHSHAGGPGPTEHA
Chain of UniProt Q96LU5 (Q96LU5 whole entry, looked up): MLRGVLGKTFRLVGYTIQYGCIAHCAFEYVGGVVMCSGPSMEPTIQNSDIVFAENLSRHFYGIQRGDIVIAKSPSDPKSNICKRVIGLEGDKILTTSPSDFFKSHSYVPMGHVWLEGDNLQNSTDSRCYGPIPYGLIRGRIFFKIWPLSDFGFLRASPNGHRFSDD
Chain of UniProt Q96GX5 (Q96GX5 whole entry, looked up): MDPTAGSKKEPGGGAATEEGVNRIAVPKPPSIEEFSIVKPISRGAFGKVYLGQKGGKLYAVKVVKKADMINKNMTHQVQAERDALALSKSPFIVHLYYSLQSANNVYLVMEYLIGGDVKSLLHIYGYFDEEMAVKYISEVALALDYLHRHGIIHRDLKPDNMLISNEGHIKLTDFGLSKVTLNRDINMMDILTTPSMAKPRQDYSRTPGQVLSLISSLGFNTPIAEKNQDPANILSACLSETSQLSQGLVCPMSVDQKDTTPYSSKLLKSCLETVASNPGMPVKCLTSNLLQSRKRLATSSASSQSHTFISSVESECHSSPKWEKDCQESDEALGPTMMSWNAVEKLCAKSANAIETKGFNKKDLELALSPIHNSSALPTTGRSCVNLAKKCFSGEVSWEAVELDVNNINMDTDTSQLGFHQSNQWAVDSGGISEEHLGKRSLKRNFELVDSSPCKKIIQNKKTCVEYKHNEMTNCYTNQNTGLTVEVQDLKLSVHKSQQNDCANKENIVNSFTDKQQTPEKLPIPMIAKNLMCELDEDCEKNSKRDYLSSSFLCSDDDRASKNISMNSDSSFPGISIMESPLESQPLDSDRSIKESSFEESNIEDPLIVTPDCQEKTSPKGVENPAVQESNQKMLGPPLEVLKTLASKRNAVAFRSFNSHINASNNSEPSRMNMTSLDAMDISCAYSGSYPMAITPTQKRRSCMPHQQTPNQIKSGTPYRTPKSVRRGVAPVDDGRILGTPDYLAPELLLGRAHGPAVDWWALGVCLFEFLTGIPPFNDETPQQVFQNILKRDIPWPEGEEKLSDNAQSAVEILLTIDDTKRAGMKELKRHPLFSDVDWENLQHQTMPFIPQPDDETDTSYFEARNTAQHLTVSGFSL
Chain of UniProt P28290 (P28290 whole entry, looked up): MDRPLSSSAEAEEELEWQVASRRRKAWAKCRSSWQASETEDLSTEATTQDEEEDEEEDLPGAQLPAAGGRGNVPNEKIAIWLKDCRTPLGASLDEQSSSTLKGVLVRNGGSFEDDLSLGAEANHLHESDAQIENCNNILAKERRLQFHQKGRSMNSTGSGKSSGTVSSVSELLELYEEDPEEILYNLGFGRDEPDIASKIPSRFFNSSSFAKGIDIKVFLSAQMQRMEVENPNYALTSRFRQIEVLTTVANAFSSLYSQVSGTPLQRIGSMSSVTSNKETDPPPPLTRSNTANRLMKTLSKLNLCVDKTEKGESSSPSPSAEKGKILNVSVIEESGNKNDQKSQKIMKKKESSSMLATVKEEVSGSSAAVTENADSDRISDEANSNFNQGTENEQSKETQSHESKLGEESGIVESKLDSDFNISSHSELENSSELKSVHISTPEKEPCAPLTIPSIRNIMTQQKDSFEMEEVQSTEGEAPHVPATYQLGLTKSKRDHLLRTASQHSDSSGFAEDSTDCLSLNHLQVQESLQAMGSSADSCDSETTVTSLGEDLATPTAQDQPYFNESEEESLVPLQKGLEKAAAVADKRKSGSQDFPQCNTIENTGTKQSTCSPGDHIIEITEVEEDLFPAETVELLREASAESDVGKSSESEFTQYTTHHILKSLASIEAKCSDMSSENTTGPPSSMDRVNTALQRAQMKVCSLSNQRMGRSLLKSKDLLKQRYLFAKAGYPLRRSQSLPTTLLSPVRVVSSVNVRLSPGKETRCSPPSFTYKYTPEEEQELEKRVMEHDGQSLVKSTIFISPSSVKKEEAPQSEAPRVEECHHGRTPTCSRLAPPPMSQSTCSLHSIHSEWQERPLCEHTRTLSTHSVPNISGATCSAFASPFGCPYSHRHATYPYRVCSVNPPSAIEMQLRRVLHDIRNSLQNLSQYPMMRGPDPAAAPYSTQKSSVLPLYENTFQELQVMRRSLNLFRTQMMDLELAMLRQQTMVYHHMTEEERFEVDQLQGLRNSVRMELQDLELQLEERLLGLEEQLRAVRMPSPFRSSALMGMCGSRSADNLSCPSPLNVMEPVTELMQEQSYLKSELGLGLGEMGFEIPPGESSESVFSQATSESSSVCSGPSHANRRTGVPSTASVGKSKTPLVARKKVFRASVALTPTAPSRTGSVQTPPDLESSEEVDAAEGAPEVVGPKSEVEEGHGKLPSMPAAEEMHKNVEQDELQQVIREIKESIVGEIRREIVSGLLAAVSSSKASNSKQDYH

log2 fold change, inactive:
LRFN1 (UniProt Q9P244) -0.028
MASTL (UniProt Q96GX5) -0.055
IP6K1 (UniProt Q92551) 0.119
MED25 isoform 3 (UniProt Q71SY5) 0.036
KXD1 (UniProt Q9BQD3) -0.07
MED17 (UniProt Q9NVC6) 0.031
ILRUN (UniProt Q9H6K1) 0.049

The targets below were run with COC(=O)N[C@@H](C)CNc1nccc(-c2cn(C(C)C)nc2-c2cc(Cl)cc(NS(C)(=O)=O)c2F)n1 [encorafenib] in the same assay as above.
How it was run: as §1

log2 fold change, inactive:
MAPK14 (UniProt Q16539) 0.684
MAP4K2 (UniProt Q12851) 0.066
ITM2B (UniProt Q9Y287) 0.098
METAP1D (UniProt Q6UB28) 0.006
IL27RA (UniProt Q6UWB1) -0.023
LPGAT1 (UniProt Q92604) 0.026
MED12 isoform 2 (UniProt Q93074) 0.145
KMT2C isoform 3 (UniProt Q8NEZ4) -0.012
LUM (UniProt P51884) -0.011
ITPRID2 (UniProt P28290) -0.087
LRBA, A0A494BZW2 0.041
IMMP1L (UniProt Q96LU5) -0.037
KIF3B (UniProt O15066) 0.034
MED8 isoform 2 (UniProt Q96G25) -0.024
MFSD8 (UniProt Q8NHS3) 0.012
MED22 (UniProt Q15528) 0.12
